Screening data from PubChem.
Sampled rows, rich in hits. Any-hit rate of the full collection: about 3%.
KLF5 inhibitor: KLF5 expression inhibitors, primary screen, DLD-1 cells, luminescence. hit rate 0.23% among 290,000. inhibition, % at 5 µM. AID 1700, 2009. DLD-1 KLF5 promoter-luciferase reporter;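 active = inhibition above a per-plate limit of that plate's mean compound inhibition plus 3 SD, cut at about 60% in these data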;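 note: 0% = DMSO wells and 100% = LY294002 at 200 µM; higher means less KLF5 promoter-driven luciferase light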
aSyn UTR inh: MLPCN primary screen, SNCA 5' untranslated region | inhibition, % (tested at 7.5 µM) | hit rate 0.82% among 300,000 | alpha-synuclein 5'UTR reporter, inhibitor activity; in the data active = inhibition above about 60%;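 note: H4 neuroglioblastoma cells stably carrying SNCA 5'UTR luciferase fusion; 0% = DMSO wells and 100% = positive control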
SKKanGAS inh: S. pyogenes SKKanGAS growth inhibitors in kanamycin, primary screen, streptokinase expression inhibitor project, SKKanGAS strain, BacTiter-Glo luminescence | inhibition, % at 7.5 µM | 6 h | AID 1662, 2009 | hit rate 1.3% among 300,000;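 active = mean replicate score, as percent of positive control median, at least 50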;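 note: strain carries kanamycin resistance gene driven by streptokinase promoter and grows in 40 µg/ml kanamycin; loss of luminescence reflects streptokinase promoter inhibition or plain growth inhibition; 0% = median of DMSO wells and 100% = positive control at its reference dose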
IEC-6 cytotox: cytotoxicity in IEC-6 intestinal epithelial cells, primary screen, cytotoxicity control for KLF5 inhibitor project, cell-based, luminescence; hit rate 0.78% among 290,000; inhibition, % at 5 µM; AID 1825, 2009; IEC-6 cytotoxicity, luminescence viability; in the data active = inhibition above about 22%;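 note: 0% = plate median of test compound wells and 100% = cytotoxic reference compound wells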
CSC inhib: cancer stem cell viability inhibitors, primary screen, luminescence | cancer stem cell-like cells viability | inhibition, % at 7.5 µM | hit rate 1.1% among 300,000; in the data active = inhibition above about 75%; tested in HMLE shEcad cells
* hit, by the source's call.

Results for COc1ccc(C(=O)Nc2ccc(NC(=O)c3ccccn3)cn2)cc1 ?
KLF5 inhibitor: -21; aSyn UTR inh: -35; SKKanGAS inh: -5; IEC-6 cytotox: -5

How did Cc1ccc(-c2nc(NCc3ccco3)c3ccccc3n2)cc1 do in these assays?
KLF5 inhibitor: -108; aSyn UTR inh: -46; SKKanGAS inh: 5; IEC-6 cytotox: 5; CSC inhib: 96*

What do the screens show for `COc1ccc(C(C)=O)cc1COC(=O)CSCC(=O)Nc1ccc(C)cc1`?
aSyn UTR inh: 7; SKKanGAS inh: -26; CSC inhib: 5

How did COc1ccc(C(NC(C)=O)c2ccc3cccnc3c2O)c(OC)c1 (centres undefined) do in these assays?
aSyn UTR inh: 83*; SKKanGAS inh: 12; CSC inhib: 45

Results for Cc1ccc(CN(CC(O)COc2cccc3[nH]cc(C)c23)C(C)(C)C)cc1 (centres undefined) ?
KLF5 inhibitor: -23; aSyn UTR inh: -9; SKKanGAS inh: -2; IEC-6 cytotox: 3; CSC inhib: 76*

What do the screens show for `Nc1nc2ccccc2[nH]1`?
KLF5 inhibitor: -24; aSyn UTR inh: 8; SKKanGAS inh: -2; IEC-6 cytotox: 1; CSC inhib: -6

What do the screens show for `CC(=O)Nc1cc2nn(-c3ccccc3)nc2cc1Cl`?
KLF5 inhibitor: -154; aSyn UTR inh: -123; SKKanGAS inh: 0; IEC-6 cytotox: 7; CSC inhib: 10

How did Cc1cc(N2CCOCC2)n2nc(-c3cccc(F)c3)cc2n1 do in these assays?
KLF5 inhibitor: -7; aSyn UTR inh: -28; SKKanGAS inh: -1; IEC-6 cytotox: 12

Results for CC[C@@H](C(=O)[C@@H](C)[C@@H](O)[C@H](C)CCc1ccc(C)c(O)c1C(=O)O)[C@H]1O[C@](CC)([C@H]2CC[C@](O)(CC)[C@H](C)O2)C[C@@H]1C ?
KLF5 inhibitor: 32; aSyn UTR inh: 100*; SKKanGAS inh: 108*; IEC-6 cytotox: 91*; CSC inhib: 117*

How did C/C(=N\NC(=O)c1cccc(Br)c1)c1ccccn1 do in these assays?
KLF5 inhibitor: 39; aSyn UTR inh: 108*; SKKanGAS inh: 110*; IEC-6 cytotox: 12; CSC inhib: 139*

Results for COc1cccc(Oc2ccc3nnc(C(F)(F)F)n3n2)c1 ?
KLF5 inhibitor: 4; aSyn UTR inh: 4; SKKanGAS inh: 6; IEC-6 cytotox: -1; CSC inhib: -3

How did O=C(Nc1ccccc1N1CCOCC1)c1cnccn1 do in these assays?
KLF5 inhibitor: 15; aSyn UTR inh: 16; SKKanGAS inh: -4; IEC-6 cytotox: 1; CSC inhib: -2

Results for Cc1ccc(S(=O)(=O)Nc2ccc3nc(C)sc3c2)cc1 ?
KLF5 inhibitor: -21; aSyn UTR inh: -19; SKKanGAS inh: -1; IEC-6 cytotox: 5; CSC inhib: -13

What do the screens show for `CCN(CC1CCCO1)C(=O)CCc1nnc(CCc2ccc(OC)cc2)o1` (centres undefined)?
KLF5 inhibitor: -7; aSyn UTR inh: -18; SKKanGAS inh: -3; IEC-6 cytotox: 6; CSC inhib: 8

What do the screens show for `CC(C)OC(=O)c1c(N)n(CCCN2CCOCC2)c2nc3ccccc3nc12`?
KLF5 inhibitor: -21; aSyn UTR inh: 14; SKKanGAS inh: -2; IEC-6 cytotox: 0; CSC inhib: -11

How did Cc1oc(-c2cccs2)nc1CN1CCC(CO)(CCOc2ccccc2)CC1 do in these assays?
KLF5 inhibitor: 6; aSyn UTR inh: 4; SKKanGAS inh: 4; IEC-6 cytotox: 4; CSC inhib: 8

How did N#C/C(=C\C=C\c1ccccc1[N+](=O)[O-])C(=O)NC1CCCCC1 do in these assays?
KLF5 inhibitor: -25; aSyn UTR inh: -132; SKKanGAS inh: -1; IEC-6 cytotox: 0; CSC inhib: 82*

Results for O=C(COc1coc(CN2CCc3ccccc3C2)cc1=O)Nc1ccc(F)cc1F ?
aSyn UTR inh: 8; SKKanGAS inh: -16; CSC inhib: -8

Results for Cc1ccc(/C=C2\SC(=S)N(CCCC(=O)NNC(=O)c3ccccc3O)C2=O)cc1 ?
KLF5 inhibitor: 29; aSyn UTR inh: 107*; SKKanGAS inh: 33; IEC-6 cytotox: -5; CSC inhib: -6

What do the screens show for `C[C@H](NC(=O)N1CCn2c1nc1ccccc12)C(=O)N1CCCCC1`?
KLF5 inhibitor: 9; aSyn UTR inh: 3; SKKanGAS inh: -6; IEC-6 cytotox: 2; CSC inhib: -12

What do the screens show for `O=C(/C=C/c1ccc2c(c1)OCO2)Nc1nc(-c2ccc(F)cc2F)cs1`?
KLF5 inhibitor: -22; aSyn UTR inh: -8; SKKanGAS inh: 0; IEC-6 cytotox: 4; CSC inhib: 95*

How did COc1ccc(Cc2[nH]n3c(=O)cc(C(C)C)nc3c2-c2ccccc2)cc1 do in these assays?
KLF5 inhibitor: 13; aSyn UTR inh: 72*; SKKanGAS inh: 91*; IEC-6 cytotox: 4; CSC inhib: -19

How did CCOC(=O)c1cc(-c2ccc(F)cc2)n(CC(=O)NCc2cccnc2)c1C do in these assays?
KLF5 inhibitor: -18; aSyn UTR inh: 2; SKKanGAS inh: 7; IEC-6 cytotox: 3; CSC inhib: -13

Results for Cn1nnnc1SCC1=C(C(=O)O)N2C(=O)C(NC(=O)Cn3nc(C(F)F)cc3C3CC3)C2SC1 (centres undefined) ?
KLF5 inhibitor: -13; aSyn UTR inh: -1; SKKanGAS inh: 104*; IEC-6 cytotox: -5; CSC inhib: -4

How did Cc1cc(C)n(Cc2ccc(NC(=O)c3ccc(COc4ccccc4Br)cc3)cc2)n1 do in these assays?
KLF5 inhibitor: -9; aSyn UTR inh: 4; SKKanGAS inh: 20; IEC-6 cytotox: 9; CSC inhib: 125*

Results for CCCCN(CC)S(=O)(=O)c1ccc(C(=O)Nc2nnc(-c3cccs3)o2)cc1 ?
KLF5 inhibitor: -17; aSyn UTR inh: 47; SKKanGAS inh: 98*; IEC-6 cytotox: -4; CSC inhib: 41

How did CCCCc1ccc(Nc2nc(CCC)cc(=O)[nH]2)cc1 do in these assays?
KLF5 inhibitor: -2; aSyn UTR inh: 0; SKKanGAS inh: 2; IEC-6 cytotox: 4; CSC inhib: 102*

What do the screens show for `O=C(O)c1ccc(NC(=S)NC(=O)c2ccc(-c3ccc(Br)cc3)o2)cc1`?
KLF5 inhibitor: -25; aSyn UTR inh: -7; SKKanGAS inh: 55*; IEC-6 cytotox: 5; CSC inhib: 21

How did N#Cc1c(N)c(C#N)c(-c2ccc3c(c2)OCO3)c2c1CCCC2 do in these assays?
aSyn UTR inh: 30; SKKanGAS inh: 1; CSC inhib: 2

What do the screens show for `CC1=C(Nc2ccc(C(=O)O)cc2)C(=O)c2ccccc2C1=O`?
KLF5 inhibitor: -9; aSyn UTR inh: 21; SKKanGAS inh: 19; IEC-6 cytotox: 12; CSC inhib: 19

Results for Nc1n[nH]c(N)c1N=Nc1ccc(F)cc1 ?
KLF5 inhibitor: 1; aSyn UTR inh: -37; SKKanGAS inh: 2; IEC-6 cytotox: 5; CSC inhib: -2

How did Cc1ccc(N=Nc2ccc(O)c3ncccc23)cc1C do in these assays?
KLF5 inhibitor: -27; aSyn UTR inh: 74*; SKKanGAS inh: 88*; IEC-6 cytotox: 4; CSC inhib: 1

Results for COc1cc(/C=C/c2[nH]c(=O)[nH]c(=O)c2[N+](=O)[O-])ccc1OCCC(C)C ?
KLF5 inhibitor: 5; aSyn UTR inh: -18; SKKanGAS inh: 15; IEC-6 cytotox: 1; CSC inhib: 77*

Results for CC(=O)Nc1ccc(NC(=O)c2cccc(-c3cc4ccccc4oc3=O)c2)cc1 ?
KLF5 inhibitor: -91; aSyn UTR inh: -30; SKKanGAS inh: -4; IEC-6 cytotox: 1; CSC inhib: -10
